ChEMBL document CHEMBL3988442, “University of Dundee, Small-Polar-MMV Screening Library” (2021)

Target: T1, Aspartate--tRNA(Asp/Asn) ligase (Mycobacterium tuberculosis (strain ATCC 25618 / H37Rv)) (UniProt P9WFW3); also: in the data most compounds retested in dose-response had high values
T1 sequence (whole entry): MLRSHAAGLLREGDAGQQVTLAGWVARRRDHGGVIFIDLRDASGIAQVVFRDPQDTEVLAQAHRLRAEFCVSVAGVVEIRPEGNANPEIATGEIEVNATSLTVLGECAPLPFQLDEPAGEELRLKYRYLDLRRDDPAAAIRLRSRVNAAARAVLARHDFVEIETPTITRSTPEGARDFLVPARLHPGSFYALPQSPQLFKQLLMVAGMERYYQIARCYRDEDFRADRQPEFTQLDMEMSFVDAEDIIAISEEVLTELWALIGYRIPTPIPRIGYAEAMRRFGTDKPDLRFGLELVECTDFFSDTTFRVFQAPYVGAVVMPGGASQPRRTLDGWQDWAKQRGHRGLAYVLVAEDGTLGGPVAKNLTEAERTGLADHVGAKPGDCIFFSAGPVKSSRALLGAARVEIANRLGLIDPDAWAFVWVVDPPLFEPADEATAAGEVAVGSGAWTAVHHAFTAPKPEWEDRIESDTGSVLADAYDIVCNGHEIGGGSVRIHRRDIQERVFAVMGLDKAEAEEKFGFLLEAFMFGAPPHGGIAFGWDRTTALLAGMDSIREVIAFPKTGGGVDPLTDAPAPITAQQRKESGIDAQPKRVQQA
Assay: Assay for Asp RNA synthetase-1 from Mycobacterium tuberculosis
Format: functional
Set-up: scale not given: direction of the effect not stated beside the values
Details: 30 µM

Structure (SMILES) | Percent Effect [%]
CN1CCOC(CNCc2cccc(OCC(F)(F)F)c2)C1 (stereo not given) | -2.34
CS(=O)(=O)NC[C@]12COC[C@H]1CN(C(=O)Cc1ccccc1F)C2 | 6.16
Cn1ncc2c1CCCC2NCc1cc(Br)cs1 (stereo not given) | -1.12
Cn1cccc1CCC(=O)N1CCC2(CC1)c1ccccc1CC2O (stereo not given) | 2.11
CCN1CC2(CC1=O)CN(C(=O)c1ccco1)CCN(C(=O)N(C)C)C2 (stereo not given) | 0.684
CC(C)Oc1ncccc1CNC(=O)C1CCCN(C(=O)C2CC2)C1 (stereo not given) | -4.79
CC(C)CN1CCC2(CCN(Cc3ccoc3)CC2)C1=O | 6.3
Cc1cccc(-n2cc(C(=O)N3CCn4c(C)nnc4C3)nn2)c1 | -2.42
CCCN1CCCn2nc(CNS(=O)(=O)c3ccc(C)cc3)cc2C1 | -1.38
Cc1nn(C)c(N(C)C)c1CNCC(O)COc1ccc(F)cc1 (stereo not given) | -7.16
O=C(c1cccc(Cl)c1)N1CCCn2c(CN3CCCCC3)nnc2C1 | -2.93
CC(C)Oc1ncccc1CNC(=O)c1ccco1 | -4.72
Cc1nc(C2CCCN(C(=O)c3ccc(OCC4CC4)cc3)C2)no1 (stereo not given) | -8.26
O=C(NCC1CC1)Nc1cccc(N2CCN(CC3CC3)CC2)c1 | -1.59
CCn1c(=O)nc2n1C(=O)N(c1cccc(Cl)c1)C2 | 0.929
CCC(CC)C(CNC(=O)Nc1cc(C)nn1C)N1CCOCC1 (stereo not given) | -8.48
O=C(NCc1cncc2c1CCN(Cc1cccc(F)c1)C2)C1CC1 | 1.78
CC1CN=C(N2CCN(C(=O)Nc3nc(-c4ccccc4)ns3)CC2)S1 (stereo not given) | 3.62
CC(=O)NCCN1CCC(c2cccs2)CC1 | -5.78
Cc1cccc(CN2CCN(Cc3ccccc3)CC(O)C2)n1 (stereo not given) | 2.13

Structure (SMILES) | Percent Effect [%]
CNc1cccc(C2CCCN(C(C)=O)C2)n1 (stereo not given) | 7.52
CS(=O)(=O)NCc1nnc2n1CCN(CC1CC1)C2 | 2.77
Cc1cc(C2CCCN2CCCc2nc3ccccc3o2)on1 (stereo not given) | -0.533
CC(=O)c1cc(CC(=O)NCc2ccc(CN(C)C)cc2)cs1 | 1.66
Cc1cc(-c2cnc(N3CCNC(=O)C3)nc2-c2cccnc2C)on1 | -4.46
O=C(c1ccc(Br)s1)N1CCN(Cc2ccc(OC(F)(F)F)cc2)CC1 | -3.13
CN(Cc1ccccc1)CC1(O)CCCN(CC(C)(C)C)C1=O (stereo not given) | -7.46
COc1ccc(CC(=O)N2C[C@@H]3COC[C@]3(CN(C)C)C2)cc1 | -5.29
O=S(=O)(N1CCCCC1)N1CCc2nc(C3CCNCC3)ncc2C1 | -1.74
NC(=O)c1ccc(N2CCCCC2)c(NC(=O)c2cncc(Br)c2)c1 | 13.7
COc1ccc(Cl)cc1NCC(=O)NCCc1ccccn1 | -0.954
Cc1ccc(CC(=O)N2CSCC2C(=O)N(C)Cc2ccco2)o1 (stereo not given) | 8.09
O=C(CN1C=Nc2ccccc2S1(=O)=O)NCCc1cccs1 | 0.225
CNC(=O)N1CC[C@H]2N(C)CC[C@@]2(C(=O)Nc2ccccc2)CC1 | -8.12
COc1cc(C)nc(N2CCN(Cc3nccn3C)CC2)n1 | -1.39
CS(=O)(=O)N1CC[C@]2(C[C@@H](OCC3CCC3)CO2)C1 | -2.3
CN1CCC(c2nnc(CN3CCC(O)CC3)n2C)CC1 | 10.8
Cn1cc(C2CCCN2Cc2csc(C(C)(C)C)n2)cn1 (stereo not given) | -4.83
Cc1cnc(CN(C)C2CCN(CCn3cc(C#N)cn3)C2)o1 (stereo not given) | 5.46
Cc1cnc(C(=O)N2CCCN(Cc3csc(C)n3)CC2)cn1 | -0.524

Target: Shiga toxin 2 (Escherichia coli O157:H7) (UniProt P09385+P09386)
Assay: E. coli 0.157:H7 Shiga Toxin SOP - stx2 screening assay
Format: functional
Set-up: scale not given: direction of the effect not stated beside the values
Details: 30 µM

Structure (SMILES) | Percent Effect [%]
CN1CCOC(CNCc2cccc(OCC(F)(F)F)c2)C1 (stereo not given) | 2.68
CS(=O)(=O)NC[C@]12COC[C@H]1CN(C(=O)Cc1ccccc1F)C2 | -11.5
Cn1ncc2c1CCCC2NCc1cc(Br)cs1 (stereo not given) | 7.1
Cn1cccc1CCC(=O)N1CCC2(CC1)c1ccccc1CC2O (stereo not given) | -22.3
CCN1CC2(CC1=O)CN(C(=O)c1ccco1)CCN(C(=O)N(C)C)C2 (stereo not given) | -12.4
CC(C)Oc1ncccc1CNC(=O)C1CCCN(C(=O)C2CC2)C1 (stereo not given) | 33.3
CC(C)CN1CCC2(CCN(Cc3ccoc3)CC2)C1=O | -11.6
Cc1cccc(-n2cc(C(=O)N3CCn4c(C)nnc4C3)nn2)c1 | -92.9
CCCN1CCCn2nc(CNS(=O)(=O)c3ccc(C)cc3)cc2C1 | 6.63
Cc1nn(C)c(N(C)C)c1CNCC(O)COc1ccc(F)cc1 (stereo not given) | 8.48
O=C(c1cccc(Cl)c1)N1CCCn2c(CN3CCCCC3)nnc2C1 | -13.3
CC(C)Oc1ncccc1CNC(=O)c1ccco1 | -7.65
Cc1nc(C2CCCN(C(=O)c3ccc(OCC4CC4)cc3)C2)no1 (stereo not given) | -5.46
O=C(NCC1CC1)Nc1cccc(N2CCN(CC3CC3)CC2)c1 | -38.1
CCn1c(=O)nc2n1C(=O)N(c1cccc(Cl)c1)C2 | -43.9
CCC(CC)C(CNC(=O)Nc1cc(C)nn1C)N1CCOCC1 (stereo not given) | -29.4
O=C(NCc1cncc2c1CCN(Cc1cccc(F)c1)C2)C1CC1 | -32.2
CC1CN=C(N2CCN(C(=O)Nc3nc(-c4ccccc4)ns3)CC2)S1 (stereo not given) | -38.1
CC(=O)NCCN1CCC(c2cccs2)CC1 | 1.86
Cc1cccc(CN2CCN(Cc3ccccc3)CC(O)C2)n1 (stereo not given) | 13.4

Structure (SMILES) | Percent Effect [%]
CNc1cccc(C2CCCN(C(C)=O)C2)n1 (stereo not given) | 23.2
CS(=O)(=O)NCc1nnc2n1CCN(CC1CC1)C2 | 4.81
Cc1cc(C2CCCN2CCCc2nc3ccccc3o2)on1 (stereo not given) | 28.6
CC(=O)c1cc(CC(=O)NCc2ccc(CN(C)C)cc2)cs1 | -38.2
Cc1cc(-c2cnc(N3CCNC(=O)C3)nc2-c2cccnc2C)on1 | -9.56
O=C(c1ccc(Br)s1)N1CCN(Cc2ccc(OC(F)(F)F)cc2)CC1 | -21.7
CN(Cc1ccccc1)CC1(O)CCCN(CC(C)(C)C)C1=O (stereo not given) | 17.9
COc1ccc(CC(=O)N2C[C@@H]3COC[C@]3(CN(C)C)C2)cc1 | -4.41
O=S(=O)(N1CCCCC1)N1CCc2nc(C3CCNCC3)ncc2C1 | 13.4
NC(=O)c1ccc(N2CCCCC2)c(NC(=O)c2cncc(Br)c2)c1 | -52.6
COc1ccc(Cl)cc1NCC(=O)NCCc1ccccn1 | 25.8
Cc1ccc(CC(=O)N2CSCC2C(=O)N(C)Cc2ccco2)o1 (stereo not given) | 12
O=C(CN1C=Nc2ccccc2S1(=O)=O)NCCc1cccs1 | -2.28
CNC(=O)N1CC[C@H]2N(C)CC[C@@]2(C(=O)Nc2ccccc2)CC1 | 15.9
COc1cc(C)nc(N2CCN(Cc3nccn3C)CC2)n1 | -9.36
CS(=O)(=O)N1CC[C@]2(C[C@@H](OCC3CCC3)CO2)C1 | 6.17
CN1CCC(c2nnc(CN3CCC(O)CC3)n2C)CC1 | -2.24
Cn1cc(C2CCCN2Cc2csc(C(C)(C)C)n2)cn1 (stereo not given) | -11.7
Cc1cnc(CN(C)C2CCN(CCn3cc(C#N)cn3)C2)o1 (stereo not given) | 17.1
Cc1cnc(C(=O)N2CCCN(Cc3csc(C)n3)CC2)cn1 | -41.5
